From PubChem BioAssay (Tox21)
Values joined by “and” are separate entries in the source; they are usually repeats but may differ in a detail not shown here. Equal entries are not always repeated. Inconclusive results are not listed. Active and inactive are the calls of the source. Unless noted, the call rests on the fitted dose curve; in most records, active means well fitted curve in the direction sought with a large enough effect in the repeat runs; inconclusive means weak or mixed curves; inactive means no such curve, though single readings can be large; an effect the other way counts as inactive or inconclusive.

Assays:
[1] = qHTS assay to identify small molecule agonists of the hypoxia (HIF-1) signaling pathway - cell viability counter screen (AID 1224844; calls by dose curve; further: nearly all actives have a fitted effect of over 50% in size)
Procedure, shortened: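 Cytotoxicity was measured in parallel with the HRE-driven beta-lactamase readout: after 17 hrs of compound exposure at 37C, HRE-bla ME-180 cells received CellTiter-Glo and luminescence was recorded 30 min later.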

[2] = qHTS assay to identify small molecule agonists of H2AX (AID 1224845; active means well fitted activation curve with a large enough effect in the signal ratio in the repeat runs, not every such curve was filed as active; the % refers to the signal ratio)
Procedure, shortened: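 Phospho-H2AX Ser139 measured by HTRF (ex 320 nm; em 665 and 620 nm) after 24 hr antibody incubation. Compounds, 15 concentrations, 0.76% DMSO, were applied to CHO-K1 cells for 3hr at 37C before lysis.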

[3] = qHTS assay to identify small molecule agonists of the hypoxia (HIF-1) signaling pathway (AID 1224846; active means well fitted activation curve with a large enough effect in the signal ratio in the repeat runs, not every such curve was filed as active; the % refers to the signal ratio)
Procedure, shortened: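 Compounds from the Tox21 10K library, dissolved in DMSO, are tested for induction of a hypoxia response element–controlled beta-lactamase reporter in ME-180 cells. Exposure lasts 17 hrs at 37C after a 5 hr settling period, followed by CCF4-AM FRET substrate.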

[4] = qHTS assay to identify small molecule agonists of H2AX - cell viability counter screen (AID 1224847; calls by dose curve; further: top concentration of the series differs between compounds; nearly all actives have a fitted effect of over 30% in size)
Procedure, shortened: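 We seed wild-type CHO-K1 cells overnight, treat them for 3 hr at 37C with compounds in 15-concentration series, and quantify remaining viability by CellTiter-Glo luminescence.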

[5] = qHTS assay to identify small molecule antagonists of the estrogen related receptor (ERR) signaling pathway from Tox21 library (AID 1224848); further: nearly all actives have a fitted effect of over 50% in size
Procedure, shortened: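 ERR cell line, 2,000 cells/well. 6 h settle, then compound (DMSO) added; 18 h at 37 C; ONE-Glo luminescence after 30 min RT.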

[6] = qHTS assay to identify small molecule agonists of the estrogen related receptor (ERR) signaling pathway from Tox21 library (AID 1224849; calls by dose curve; further: nearly all actives have a fitted effect of over 15% in size)
Procedure, shortened: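 Cells carrying the ERR reporter were plated and allowed to settle for 6 h, exposed to library compounds for 18 h at 37 C, then lysed with ONE-Glo and luminescence measured.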

[7] = qHTS RealTime-Glo MT Cell Viability Assay in HepG2 cells - 24 hour (AID 1224867); further: nearly all actives have a fitted effect of over 50% in size
Procedure, shortened: (§1)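 HepG2 suspension premixed with RealTime-Glo reagents is plated at 600 cells per well and left 5 h at 37 C/5% CO2. Compounds in DMSO then go in, and bioluminescence reflecting viable cell number is recorded over 40 h.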

[8] = qHTS RealTime-Glo MT Cell Viability Assay in HEK293 cells - 32 hour (AID 1224868); further: top concentration of the series differs between compounds; nearly all actives have a fitted effect of over 50% in size
Procedure, shortened: (§2)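 Reads taken at 0, 8, 16, 24, 32 and 40 h from the same wells. HEK293 cells (600/well) carried RealTime-Glo reagents from seeding, with compound added after a 5 h settle at 37 C.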

[9] = A CellTox Green Cytotoxicity Assay to monitor cytotoxicity in HEK293 cells - 0 hour (AID 1224869); further: nearly all actives have a fitted effect of over 50% in size
Procedure, shortened: (§3)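 Cells (HEK293, 600/well) and dye reagent are dispensed together. After 5 h at 37 C, 23 nL compound is pinned in. Plates stay at 37 C for 40 h with fluorescence read at 0h, 8h, 16h, 24h, 32h and 40h.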

[10] = A CellTox Green Cytotoxicity Assay to monitor cytotoxicity in HEK293 cells - 40 hour (AID 1224871); further: nearly all actives have a fitted effect of over 45% in size
Procedure, shortened: as §3

[11] = qHTS RealTime-Glo MT Cell Viability Assay in HEK293 cells - 16 hour (AID 1224872)
Procedure, shortened: as §2

[12] = qHTS RealTime-Glo MT Cell Viability Assay in HepG2 cells - 8 hour (AID 1224873); further: nearly all actives have a fitted effect of over 55% in size
Procedure, shortened: (§4)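 Real-time viability: cells seeded at 600 per well together with NanoLuc and cell-permeant prosubstrate, compounds added after 5 h incubation. Luminescence tracked at 0, 8, 16, 24, 32 and 40 h of exposure.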

[13] = A CellTox Green Cytotoxicity Assay to monitor cytotoxicity in HEK293 cells - 24 hour (AID 1224875); further: series mostly up to about 77 µM; nearly all actives have a fitted effect of over 45% in size
Procedure, shortened: as §3

[14] = A CellTox Green Cytotoxicity Assay to monitor cytotoxicity in HepG2 cells - 16 hour (AID 1224876); further: nearly all actives have a fitted effect of over 45% in size
Procedure, shortened: (§5)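 Cells and non-lytic dye reagent are dispensed together (600 HepG2 cells/well) and incubated 5 h before DMSO compound transfer. Kinetic fluorescence is then recorded in the same wells during 40 h at 37 C.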

[15] = qHTS RealTime-Glo MT Cell Viability Assay in HepG2 cells - 32 hour (AID 1224877); further: nearly all actives have a fitted effect of over 55% in size
Procedure, shortened: as §1

[16] = A CellTox Green Cytotoxicity Assay to monitor cytotoxicity in HepG2 cells - 24 hour (AID 1224878); further: nearly all actives have a fitted effect of over 45% in size
Procedure, shortened: as §5

[17] = A CellTox Green Cytotoxicity Assay to monitor cytotoxicity in HepG2 cells - 40 hour (AID 1224879); further: nearly all actives have a fitted effect of over 40% in size
Procedure, shortened: as §5

[18] = qHTS RealTime-Glo MT Cell Viability Assay in HEK293 cells - 0 hour (AID 1224880)
Procedure, shortened: (§6)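 Real-time viability in HEK293: signal arises when living cells convert a prosubstrate for NanoLuc in the medium, so luminescence tracks viable cell number. Compound (23 nL, DMSO) added 5 h post-seeding; kinetic reads at 0–40 h, 37 C.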

[19] = qHTS RealTime-Glo MT Cell Viability Assay in HepG2 cells - 40 hour (AID 1224870); further: nearly all actives have a fitted effect of over 50% in size
Procedure, shortened: as §4

[20] = qHTS RealTime-Glo MT Cell Viability Assay in HEK293 cells - 40 hour (AID 1224874); settings: RealTime-Glo luminescence; max response: active compounds read low; further: nearly all actives have a fitted effect of over 50% in size
Procedure, shortened: as §6
On the % scale 0 is the no-effect control and ±100 the full control effect.

CCOCC(=O)O
inactive: outcome [1] | outcome [2] | outcome [3] | outcome [4] | outcome [5] | outcome [6] | Potency [7] | Potency [8] | outcome [9] | Potency [10] | Potency [11] | Potency [12] | Potency [13] | outcome [14] | outcome [15] | Potency [16] | Potency [17] | outcome [18]

CC(C)(C#N)c1cc(Cn2cncn2)cc(C(C)(C)C#N)c1
inactive: outcome [1] | outcome [2] | outcome [3] | outcome [4] | outcome [5] | outcome [6] | Potency [8] | outcome [9] | outcome [19] | Potency [10] | Potency [11] | max response [20] 0.713% and 4.85% | Potency [13] | outcome [14] | outcome [15] | Potency [16] | Potency [17] | outcome [18]

COC(=O)c1cccnc1
inactive: outcome [1] | outcome [2] | outcome [3] | outcome [4] | outcome [5] | outcome [6] | Potency [8] | outcome [9] | Potency [10] | Potency [11] | max response [20] 0.779% and 5.01% | Potency [13] | outcome [15] | Potency [16] | Potency [17] | outcome [18]

CCNc1cccc(C)c1
inactive: outcome [1] | outcome [2] | outcome [3] | outcome [4] | outcome [5] | outcome [6] | Potency [8] | outcome [9] | Potency [10] | Potency [11] | Potency [12] | Potency [13] | outcome [14] | outcome [15] | Potency [16] | Potency [17] | outcome [18]

CC(=O)CC(C)(C)O
inactive: outcome [1] | outcome [2] | outcome [3] | outcome [4] | outcome [5] | outcome [6] | Potency [8] | outcome [9] | Potency [10] | Potency [11] | Potency [12] | Potency [13] | outcome [14] | outcome [15] | Potency [16] | Potency [17] | outcome [18]

O=C1CCCC1
inactive: outcome [1] | outcome [2] | outcome [3] | outcome [4] | outcome [5] | outcome [6] | Potency [8] | outcome [9] | outcome [19] | Potency [10] | Potency [11] | max response [20] -0.988% and 5.09% | Potency [13] | outcome [14] | outcome [15] | Potency [16] | Potency [17] | outcome [18]

CC1(C)NC(=O)NC1=O
inactive: outcome [1] | outcome [2] | outcome [3] | outcome [4] | outcome [5] | outcome [6] | Potency [7] | Potency [8] | outcome [9] | Potency [10] | Potency [11] | Potency [12] | Potency [13] | outcome [14] | outcome [15] | Potency [16] | Potency [17] | outcome [18]
